Pf apPOL inh – Pf-apPOL inhibitors, biochemical, fluorescence; Plasmodium falciparum apicoplast DNA polymerase (apPOL); Recombinant Pf-apPOL, molecular beacon fluorescence, 1.5 h; inhibition, % at 10 µM; actives 0.25% (n = 210,000)
mHTT-CaM PPI inh – mutant huntingtin-calmodulin interaction inhibitors – biochemical, AlphaScreen, primary screen; P42858; AlphaScreen His-mHTT/GST-CaM binding, luminescence; inhibition, % at 15 µM; actives 3.6% (n = 190,000); AID 1671202, 2021;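 also: 0% = both proteins with DMSO and 100% = one protein alone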
* marks the source's active call; other numbers are inactive results; i = inactive; . = no result shown; ! = not active in a repeat. Shown are actives, neighbours in structure and some others; about 3.6% of the full set was active somewhere. Rule as the data show it: active = inhibition above about 50%; inactive = the rest.

SMILES	Pf apPOL inh	mHTT-CaM PPI inh
CCOC(=O)N1CCN(C(=O)c2cnn(-c3nc(C)cc(=O)[nH]3)c2C)CC1	-7	-13
CN1CCN(C(=O)CN2C(=O)S/C(=C\c3ccc(Cl)cc3)C2=O)CC1	4	-7
O=C(COc1ccccc1)Nc1ccc2c(c1)Sc1ccccc1C(=O)N2C1CC1	-2	7
Cc1ccc(CNc2ccc3c(c2)OCO3)c(C)c1	2	100*
CC(C)N1CCC(CC(=O)N2CCCC3(C2)Nc2ccccc2NC3=NC(C)(C)C)CC1 (configuration not stated)	-5	46
COc1ccc(NC(=O)CN(c2ccc(C)cc2C)S(C)(=O)=O)cc1OC	-13	3
O=C(c1ccc(F)c(F)c1)N1CCCN(Cc2nc3ccc(Cl)cc3o2)CC1	-7	60*
CCC/C=C/c1ccc(CN2C(C)C(=O)N(Cc3cn(Cc4ccco4)nn3)CCS2(=O)=O)cc1 (configuration not stated)	-4	35
COc1ccc(C2CC(c3ccccc3)=NN2C(=O)CN2CCOCC2)cc1 (configuration not stated)	-6	27
Cc1ccc(C(=O)Nc2ccccc2Cl)c(Cl)c1	-2	-21
COc1ccc(OC)c(NC(=O)N2CCC3(CC2)Nc2cc(F)ccc2-n2cccc23)c1	1	63*
O=C(CN1CCC2(CC1)N=C(c1ccccc1)C(=O)N2)Nc1ccc(F)cc1F	-2	-5
CN1c2cc(C(=O)N3CCN(c4cccc(Cl)c4)CC3)ccc2C(=O)N2CCCCC21 (configuration not stated)	3	97*
Cc1ccc2[nH]cc(CCN3CC(C(=O)Nc4ccc5c(c4)OCO5)CC3=O)c2c1 (configuration not stated)	0	35
Cc1ccc(C2C3=C(Nc4ncnn42)c2ccccc2OC3c2cccc([N+](=O)[O-])c2)cc1 (configuration not stated)	0	50*
Cc1ccc(CSc2nc3[nH]ncc3c(=O)n2-c2cccc(Cl)c2)cc1	-12	38
O=S(=O)(c1ccccc1)N1CCN(S(=O)(=O)c2ccccc2)C1	8	-7
Cc1ccc(C(c2ccc(C)o2)c2cc3c(cc2[N+](=O)[O-])OCO3)o1	7	72*
Cn1c(SCC(N)=NOC(=O)c2cccs2)nnc1-c1ccc(C(C)(C)C)cc1	-5	.
Fc1ccc(CN2CCN(c3ncccn3)CC2)c(F)c1	-4	-6
Brc1ccc2[nH]c3c(c2c1)CCC3	0	.
CCOc1cccc(CNC(=O)C2CCN(c3nnc(-c4ccccc4)o3)CC2)c1	-2	20
COc1ccc(-c2nnc(N3CCC(C(=O)N(C)Cc4ccccc4)CC3)o2)cc1	2	19
O=C1NC(=O)C2C1C1C=Cc3ccccc3N1C2C(=O)c1ccc(F)cc1 (configuration not stated)	.	52*
COc1ccc(NC(=O)CN(c2ccc(Cl)cc2)S(=O)(=O)c2ccccc2)cc1OC	-6	76*
SMILES	Pf apPOL inh	mHTT-CaM PPI inh
O=C(NCc1ccccc1Cl)C(=O)NCC1CCN(C(=O)c2ccccc2F)CC1	-5	-1
O=C(Nc1nnc(-c2ccc(F)cc2)o1)c1ccc(S(=O)(=O)N2CCCC2)cc1	-61	19
COCC(=O)N1CCc2c(c(C(=O)NCc3ccc(F)cc3)nn2C)C1	-9	-2
O=C(Nc1ccc(-c2ccc(=O)[nH]n2)cc1)c1ccc(-n2cccn2)nn1	2	-14
COc1cc(C2C(C#N)=C(N)OC(C)=C2C(C)=O)c([N+](=O)[O-])cc1OC (configuration not stated)	-5	57*
COc1cc(OC)cc(C(=O)N2CCC(C(=O)Nc3ccc(OCc4ccccc4)cc3)CC2)c1	-5	6
O=c1[nH]c(-c2cccc(Cl)c2)nc2ccccc12	-2	-3
CCn1cc(Cl)c(C(=O)N2CCn3cnnc3C2)n1	-5	-4
CC12CCC3C(CCC4CCCCC43C)C1CC(c1nc3ccccc3[nH]1)=C2O (configuration not stated)	-1	-1
COCCCNC(=O)C1CCN(C(=O)c2cccnc2-c2ccccc2C)CC1	-6	-6
C[C@@]12CCC=C[C@H]1[C@H](c1ccc(/C=C/c3ccccc3)cc1F)N(Cc1ccccc1)C2=O	-1	17
CCOc1ccc(/C=C2/N=C(c3cccs3)OC2=O)cc1	3	5
Cc1[nH]c2ccc(Br)cc2c(=O)c1CN1CCOCC1	-1	-1
CC(O)c1nc2ccccc2n1Cc1ccccc1 (configuration not stated)	-10	6
COCCn1cc2c3c(cccc31)CN(C(=O)COC)CC2	-1	30
O=S1(=O)N[C@H](Cc2ccccc2)COc2cccc(N3CCN(Cc4ccccc4F)CC3)c21	-6	62*
COCCn1cc2c3c(cccc31)CN(C(=O)CCCc1ccccc1)CC2	-4	91*
O=C1CCC(=O)N1c1ccc(CSc2nnnn2C2CCCCC2)cc1	-6	2
COc1ccc(-c2c(C)[nH]n3c(=O)cc(-c4ccccc4)nc23)cc1	2	73*
CNc1ccc(C(=O)Nc2nc(C(C)(C)C)cs2)cc1[N+](=O)[O-]	-11	7
CCN(C)c1ccc(/C=C2/C(=O)N(c3ccc(Cl)c(Cl)c3)N=C2C)cc1	-5	61*
O=C(NC(Nc1cccc([N+](=O)[O-])c1)C(Cl)(Cl)Cl)c1cccnc1 (configuration not stated)	0	7
O=C(CSc1nc(-c2ccccc2)c(-c2ccccc2)o1)N1CCOCC1	10	56*!
CC(C)(C)c1ccc(C2C3=C(CCCC3=O)NC3=C2C(=O)c2ccccc23)cc1 (configuration not stated)	-13	63*
O=C1Nc2ccccc2OC1C(=O)N1CCN(c2cccc(Cl)c2)CC1 (configuration not stated)	-2	2
SMILES	Pf apPOL inh	mHTT-CaM PPI inh
CC(C)(C)[C@@H]1CCC(=O)N(CC[C@H](Sc2ccccc2)c2ccccc2)CC1	-1	-6
Fc1cccc(NCc2ccco2)c1	2	14
Cc1nc(CSc2ncnc3sc4c(c23)CCC4)cs1	5	-8
O=C(Nc1ccc2c(c1)CCC2)c1ccnc(N2CCNC(c3ccccc3)C2)c1 (configuration not stated)	-4	82*
O=C(Nc1c2c(nn1-c1cccc(Cl)c1)CSC2)c1ccc(Br)o1	-4	10
Cn1cccc1/C=C1\CN(Cc2ccccc2)C/C(=C\c2cccn2C)C1=O	-4	99*
Cc1ccccc1OCc1ccc(-c2nc(C#N)c(NCc3cccnc3)o2)o1	-8	54*
O=C(Cc1ccc([N+](=O)[O-])cc1)NCc1ccc2[nH]c3c(c2c1)CCCC3	28	31
CCCCNc1ncnc2c1c(-c1ccccc1)cn2-c1ccccc1	0	38
Clc1ncnc2c1ncn2C1CCCCO1 (configuration not stated)	.	75*
CCCCC1=NN(C(=O)COc2ccc(Cl)c(C)c2)C(O)(C(F)(F)F)C1 (configuration not stated)	0	100*
Cc1nc2ccccn2c1-c1csc(N)n1	.	-1
Cc1sc2c(c1C)C(=O)NC1(N2)C(=O)N(Cc2ccccc2F)c2ccccc21 (configuration not stated)	16	53*
CNC(=O)N1CCCC(c2cccc(C(=O)NCc3ccc(C(F)(F)F)cc3)c2)C1 (configuration not stated)	-7	64*
Cc1cccc(C(=O)Nc2ccc3ncnc(N4CCCCC4)c3c2)c1	1	18
O=C(Cc1cccc(F)c1)N1CCCCC1CCN1CCOCC1 (configuration not stated)	-5	5

Compound activity as filed in PubChem BioAssay.
